The whole screen tested about 320,000 compounds, of which about 2,100 (0.66%) were called active. Another 53% or so got no clear call; they are omitted. This is one part of a sample in which actives are shown more often than they occur. Calls follow the shape of the dose curve; as a rule, active = well fitted inhibition curve with a large enough effect in the signal ratio, with a control signal flat (not every such curve was filed as active); inconclusive = small, poorly fitted or top-dose-only effect, or effect the other way, or a change in a side signal; inactive = flat fitted curve, though single readings scatter; the % refers to the signal ratio.
Assay: qHTS Assay for Lipid Storage Modulators in Drosophila S3 Cells;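 as to cell number change: cells counted by Cell Tracker Red CMTPX staining in the red channel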; as to lipid storage change, negative = inhibition: % is scaled to controls: 0 for no effect and ±100 for the full control effect
Settings: BODIPY lipid droplet fluorescence, 18-24 h, cells fed with added oleic acid; cell number change: measured here: cell count max response; series mostly up to 46.1 µM; lipid storage change, negative = inhibition: at the top concentration
Source text: NIH Molecular Libraries Probe Production Centers Network [MLPCN] NIH Chemical Genomics Center [NCGC] MLPCN Grant: 1 R03 MH085686-01 Assay Submitter (PI): Beller, Mathias; Max-Planck-Institut fur Biophysikalische Chemie NCGC Assay Overview: Storing lipids as a reservoir for energy or the anabolism of elementary metabolites is a common feature of probably all cells and is conserved from bacteria to humans. The universal cellular lipid storage organelle is the so-called lipid storage droplet (LD). Although ubiquitous, LDs share a simple structure composed of a hydrophobic core that harbors the storage lipids, which is shielded by a droplet-specific phospholipid monolayer to which proteins are attached. The current model of LD biogenesis involves an incorporation of the lipid core into the membrane leaflets of the endoplasmic reticulum (ER) followed by a subsequent budding-like maturation of a LD, which ultimately pinches off. Once released, LD volume can increase by localized lipogenesis or fusion of existing droplet. Storage lipids are re-mobilized enzymatically by lipase activity. Lipase regulation in the adipocyte is heavily studied and involves multiple components including catecholamine signaling, the LD-associated proteins Perilipin and comparative gene identification (CGI-58) and at least two lipases named hormone sensitive lipase (HSL) and adipocyte triglyceride lipase (ATGL). LD regulation outside of the adipocyte is poorly understood and only few components are known. However, there is an urgent need to learn more about ectopic fat depots as mislocalized storage of lipids, for example in the liver or muscle, is an eminent health problem associated with insulin resistance or the metabolic syndrome. We developed a laser-scanning cytometer assay to enable 1,536-well screening and combined the results of the small molecules screen with an RNAi database based on lipid storage.
Triacsin C (Sigma-Aldrich T-4540), an inhibitor of long-chain fatty acyl CoA synthetase that blocks synthesis of triglycerides, was used as a positive control for lipid under-storage. A total of 23 nL of compound solution of different concentrations were transferred to the assay plates using a Kalypsys pin tool equipped with a 1,536-pin array containing 10-nL slotted pins (FP1S10, 0.457-mm diameter, 50.8 mm long; V&P Scientific). One microliter of oleic acid (400 uM) was added, and the plate was lidded with stainless steel rubber gasket lined lids containing pinholes. […] Fluorescence was detected by excitation of the fluorophores with a 488-nm laser on an Acumen Explorer (TTP Lab Tech). The total intensity in channel 2 (500-530 nm) reflected lipid droplet accumulation. Cells were detected using channel 3 (575-640 nm) with 5-um width and 100-um depth filters. The ratio of the number of objects in PMT channel 2 over the number of objects in PMT channel 3 was also calculated. Percent activity was computed relative to an internal control (100% inhibited lipid droplet deposition due to the presence of 20 uM Triacsin C), which was added to 32 wells/plate.
With OC(COc1ccc(OCC(O)CN2CCCCCC2)cc1)CN1CCCCCC1 (centres undefined) the “lipid storage change, negative = inhibition” value was 13.9% (inactive) and the cell number change was -8.16%. With COc1ccccc1NS(=O)(=O)c1ccc2c(c1)CCN2C(=O)CCC(=O)O the “outcome” value was “inactive” and the cell number change was 0.926%. For CCOc1ccc(N(C(C)C(=O)NC2CCCCCC2)S(C)(=O)=O)cc1 (centres undefined), the “outcome” value was “inactive”. In the case of COc1ccccc1N(CC(=O)NCC1CCCO1)C(=O)CNS(=O)(=O)c1ccccc1 (centres undefined), the “lipid storage change, negative = inhibition” value is reported as 6.59% (inactive). For C=CCn1c(SCC(=O)O)nnc1-c1ccc(C(C)(C)C)cc1, the “lipid storage change, negative = inhibition” value was -0.438% (inactive) and the cell number change was 5.05%. In the case of COc1ccccc1CNN, the “lipid storage change, negative = inhibition” value is reported as -3.56% (inactive) and the cell number change is reported as -17.3%. With CN(CCCNC(=O)CSc1cc(=O)n(C)c2ccc(Cl)cc12)Cc1ccccc1 the “lipid storage change, negative = inhibition” value was 1.37% (inactive) and the cell number change was -6.41%. For CC(=O)CCC(=O)NC1CCCc2c1cnn2-c1ccc(C(C)(C)C)cc1 (centres undefined), the Potency was 10.3 µM (active) and the cell number change was -14.2%. In the case of COc1ccc(OC)c(NC(=O)CN2C(=O)C(=O)N(Cc3ccccc3)C2=O)c1, the Potency is reported as 2.31 µM (active) and the cell number change is reported as -12.4%. With C/C(Cn1nnc([N+](=O)[O-])n1)=N\NC(=O)c1ccc(C)cc1 the “outcome” value was “inactive” and the cell number change was 24.7%. For COc1ccc(CC(=O)N(C)Cc2cccc(F)c2)cc1S(=O)(=O)N1CCOCC1, the “lipid storage change, negative = inhibition” value was 21.5% (inactive) and the cell number change was 18.8%. In the case of C=CCNC(=O)/C(=C\c1ccc([N+](=O)[O-])cc1)NC(C)=O, the “lipid storage change, negative = inhibition” value is reported as -2.27% (inactive). For COc1ccc(S(=O)(=O)N(CC(=O)NCc2ccco2)c2ccccc2)cc1, the “outcome” value was “inactive”. In the case of O=C(COC(=O)c1cc(S(=O)(=O)N2CCOCC2)ccc1O)NCC1CCCO1 (centres undefined), the “lipid storage change, negative = inhibition” value is reported as 19.7% (inactive) and the cell number change is reported as -22.6%. In the case of O=C(COc1ccc(-c2ccccc2)cc1)NNC(=O)Nc1ccc(F)cc1F, the “lipid storage change, negative = inhibition” value is reported as 8.38% (inactive). In the case of CCN(CC)CCNC(=O)c1cc(Br)c(N)cc1OC, the “outcome” value is reported as “inactive” and the cell number change is reported as 6.76%. With O=C(N/N=C/c1ccncc1)c1ccc2c(c1)OCO2 the “lipid storage change, negative = inhibition” value was 5.26% (inactive) and the cell number change was -3.13%. In the case of CC1(C)CCC(C)(C)NC(=S)N1, the “lipid storage change, negative = inhibition” value is reported as -0.404% (inactive) and the cell number change is reported as -5.67%. For CC(C(=O)N1CCc2ccccc21)N1CCN(c2ccccn2)CC1 (centres undefined), the Potency was 23.1 µM (active) and the cell number change was 18%. With Cc1c(Cl)cccc1NC(=S)N1CCC(N(C)CC2CCCO2)CC1 (centres undefined) the “lipid storage change, negative = inhibition” value was 5.5% (inactive) and the cell number change was 7.58%. For COc1ccccc1-c1nc(S(=O)(=O)c2ccccc2)c(N2CCCCC2)o1, the Potency was 4.11 µM (active) and the cell number change was -11.8%. For N#Cc1ccc(/C=N/NC(=O)c2cc(-c3cccs3)nc3ccccc23)cc1, the “lipid storage change, negative = inhibition” value was 21.4% (inactive) and the cell number change was 12.5%. For COc1cccc(/C=C/C(=O)OCC(=O)c2c[nH]c3ccccc23)c1, the Potency was 9.2 µM (active) and the cell number change was -14.3%. With O=C(NCc1ccccc1F)c1cccc(S(=O)(=O)N2CCCCCC2)c1 the “lipid storage change, negative = inhibition” value was -28% (inactive) and the cell number change was 6.02%. With CC(=O)Nc1ccc(S(=O)(=O)NCCC(=O)NCCOc2ccccc2)cc1 the “lipid storage change, negative = inhibition” value was 1.4% (inactive) and the cell number change was -2.82%. In the case of CS/C(=N/S(=O)(=O)c1ccc(C)cc1)c1ccccc1, the “lipid storage change, negative = inhibition” value is reported as 19.1% (inactive) and the cell number change is reported as -26.1%. For O=C(COC(=O)c1cccs1)Nc1ccccc1C(F)(F)F, the “lipid storage change, negative = inhibition” value was -1.51% (inactive) and the cell number change was -6.32%. With CCc1noc(C)c1C(=O)Nc1cccc2ncccc12 the Potency was 2.31 µM (active) and the cell number change was -8.65%. With CCCCn1nnnc1SCC(=O)NNC(=O)c1ccco1 the “lipid storage change, negative = inhibition” value was -4.32% (inactive) and the cell number change was 1.07%. In the case of CN(C)c1nc(NCc2ccccc2)nc(N/N=C/c2ccccc2F)n1, the Potency is reported as 23.1 µM (active). In the case of O=C(c1cccc(Cl)c1)N1CCC(N2CCC(C(=O)N3CCOCC3)CC2)CC1, the “lipid storage change, negative = inhibition” value is reported as -10.6% (inactive) and the cell number change is reported as -7.23%. In the case of O=C(CCN1CCCC1)Nc1cccc(Br)c1, the “lipid storage change, negative = inhibition” value is reported as 8.6% (inactive) and the cell number change is reported as -0.144%. For CN(C(=O)C1CCOC1)c1nnc(-c2ccncc2)s1 (centres undefined), the “outcome” value was “inactive”. For NS(=O)(=O)c1ccc(NC(=O)CSC2=NC(=O)C(c3ccccc3)C(=O)N2)cc1 (centres undefined), the “outcome” value was “inactive” and the cell number change was -0.978%. With CC(=O)c1c(C)[nH]c(C(=O)Nc2nc(C)cs2)c1C the “lipid storage change, negative = inhibition” value was -4.83% (inactive) and the cell number change was -7.81%. In the case of C/C(=C\c1cc2ccccc2o1)C1Nc2cccc3cccc(c23)N1, the “lipid storage change, negative = inhibition” value is reported as 19.1% (inactive) and the cell number change is reported as 7.96%. With COc1ccccc1NC(=O)CCNC(=O)c1ccc(C)cc1 the “outcome” value was “inactive”. With Cc1cc(C)n2ncc(C(=O)O)c2n1 the “outcome” value was “inactive” and the cell number change was 12.3%. With COc1cccc(CN2CCSCC2)c1 the “lipid storage change, negative = inhibition” value was -2.92% (inactive) and the cell number change was 8.55%. With Cc1nc2ccc(NC(=S)NC(C)C)cc2nc1C the “lipid storage change, negative = inhibition” value was 7.57% (inactive) and the cell number change was -1.16%. For Cc1cccc(C2c3[nH]c4ccccc4c3CCN2Cc2cccn2-c2ncccn2)c1 (centres undefined), the “outcome” value was “inactive” and the cell number change was -27.2%. With COc1ccc(OCCCC(=O)Nc2cccc([N+](=O)[O-])c2)cc1 the “outcome” value was “inactive” and the cell number change was 10.1%. For Cc1ccc(CNC(=O)C(NS(=O)(=O)c2cccs2)C(C)C)cc1 (centres undefined), the “lipid storage change, negative = inhibition” value was 20.5% (inactive) and the cell number change was 20.4%. For CCn1nc(NC(=O)C(C)(C)C)c2cc3cccc(C)c3nc21, the Potency was 2.91 µM (active) and the cell number change was 12.4%. With Cc1cccc(N(NC(=O)C(C)(C)O)C(=O)c2ccccc2)c1 the “lipid storage change, negative = inhibition” value was -3.6% (inactive) and the cell number change was 7.68%. For C/C(=N\NC(=O)c1c(C)nc2ccccn12)c1ccc(O)cc1O, the Potency was 5.8 µM (active) and the cell number change was 6.25%.

Source: PubChem BioAssay AID2685 (National Center for Advancing Translational Sciences (NCATS), 2010)
Potency is read from the fitted curve at half-maximal effect.
